# PubChem BioAssay (EPA / NIEHS)
# Calls of active or inactive are those of the source. Rule for the calls: active = hit-call score of the fitted dose curve at least 0.9, where 1 is the maximum; inactive = score below 0.9.
# Target: Myc proto-oncogene protein (Homo sapiens) (UniProt P01106)
# Experiment: ATG_Myc_CIS: Attagene CIS-FACTORIAL HepG2 Assay for human Myelocytomatosis (Myc) Proto-Oncogene Transcription Factor (AID 2282990)
# Conditions: HepG2, Attagene cis-reporter transcription factor activity; actives raise or lower the signal
# Protocol: ATG_CIS is a cell-based, multiplexed-readout assay that uses HepG2, a human liver cell line, with measurements taken at 24 hours after chemical dosing in a 24-well plate.ATG_Myc_CIS is one of 52 assay component(s) measured or calculated from the ATG_CIS assay. It is designed to make measurements of mRNA induction, a form of inducible reporter, as detected with fluorescence intensity signals by Reverse transcription polymerase chain reaction (RT-PCR) and Capillary electrophoresis technology.Data from the assay component ATG_Myc_CIS was analyzed into 1 assay endpoint. This assay endpoint, ATG_Myc_CIS, was analyzed with bidirectional fitting relative to DMSO as the negative control and baseline of activity. Using a type of inducible reporter, measures of mRNA for gain or loss-of-signal activity can be used to understand the reporter gene at the transcription factor-level as they relate to the gene MYC. Furthermore, this assay endpoint can be referred to as a primary readout, because this assay has produced multiple assay endpoints where this one serves a reporter gene function. To generalize the intended target to other relatable targets, this assay endpoint is annotated to the dna binding intended target family, where the subfamily is basic helix-loop-helix leucine zipper.
# Human liver HepG2 cells are transiently transfected with multiple reporter transcription units (MRTUs) in 6-well plates using FuGene 6 reagent (Roche; 3 ml FuGene/1 mg DNA). The MRTU constructs are regulated by a cis-regulating element (promoter). […] A major difference between the CIS and TRANS system is that in CIS activities of endogenous TFs are measured, whereas the TRANS assay evaluates changes in activities of exogenous, chimeric NR-Gal4 proteins. […] At the end of 24 hour incubation, total RNA was isolated using TriZol reagent (Invitrogen). The isolated RNA is then reverse-transcribed using oligo(dT) primer and Mo-MLV reverse transcriptase (Invitrogen) with DNAse I (Ambion) treatment for 30 min. The one-tenth of the produced cDNA was amplified by PCR using Taq DNA polymerase (Invitrogen) and two reporter sequence-specific primers. The PCR products were fluorescently labeled by primer extension with 6-arboxyfluorescein (6-FAM) 5'-labeled reporter sequence-specific primer (2 min at 95 C, 20 s at 68 C and 10 min at 72 C) and these products were digested with 5U of HpaI (New England Biolabs) for 2h at 37 C. The fragments were purified using Qiaquick PCR columns (Qiagen), analyzed on an ABI 3130xL genetic analyzer (Applied Biosystems) with peak positions identified by using a set of X-rhodamine (ROX)-labeled MapMarker1000 molecular weight standards (BioVentures). The raw capillary electrophoresis data was processed using Attagraph software (Attagene).
# Sequence of Myc proto-oncogene protein (Homo sapiens) (P01106 whole entry, looked up): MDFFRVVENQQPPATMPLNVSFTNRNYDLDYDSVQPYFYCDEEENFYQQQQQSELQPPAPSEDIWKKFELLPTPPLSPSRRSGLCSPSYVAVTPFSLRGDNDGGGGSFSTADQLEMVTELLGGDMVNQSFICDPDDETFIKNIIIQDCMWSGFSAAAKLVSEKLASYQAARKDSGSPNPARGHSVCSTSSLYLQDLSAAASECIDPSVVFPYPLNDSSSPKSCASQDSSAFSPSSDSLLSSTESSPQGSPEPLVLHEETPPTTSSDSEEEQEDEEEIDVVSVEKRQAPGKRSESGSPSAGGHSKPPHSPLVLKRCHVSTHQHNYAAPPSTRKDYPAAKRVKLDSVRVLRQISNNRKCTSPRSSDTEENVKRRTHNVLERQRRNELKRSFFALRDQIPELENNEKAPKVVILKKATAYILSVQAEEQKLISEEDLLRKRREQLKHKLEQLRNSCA
row,SMILES,outcome
1,CCC[CH2][Sn]([Cl])([Cl])[CH2]CCC,inactive
2,BrCC(Br)c1ccccc1 (stereo not given),inactive
3,COc1ccc([N+](=O)[O-])cc1O,inactive
4,C=CC(=O)OCC(COC(=O)C=C)(COC(=O)C=C)COC(=O)C=C,inactive
5,CC(C)CP(=S)(S)CC(C)C,inactive
6,CCOC(=O)C(SP(=S)(OC)OC)c1ccccc1 (stereo not given),inactive
7,C[C@H]1C(=O)O[C@@H]2CCN3CC=C(COC(=O)[C@](C)(O)[C@]1(C)O)[C@H]23,inactive
8,CCCCOC(C)=O,inactive
9,BrCCCCBr,inactive
10,CNC(=O)N(C)c1nc2ccccc2s1,inactive
11,O=C(O)C1(c2ccc3c(c2)OC[C@H](Cc2ccc(-c4ccccc4)cc2)[C@H]3O)CCCC1,inactive
12,CC(C)(C)c1ccc(CCOc2ncnc3ccccc23)cc1,inactive
13,Brc1c(Br)c(Br)c(Oc2c(Br)c(Br)c(Br)c(Br)c2Br)c(Br)c1Br,inactive
14,CCCCC(CC)C(=O)Cl (stereo not given),inactive
15,CCC(C)(C#N)N=NC(C)(C#N)CC (stereo not given),inactive
16,CCCCN(CCCC)C(=S)S,inactive
17,OC(Cc1ccccc1Cl)(Cn1[nH]cnc1=S)C1(Cl)CC1 (stereo not given),inactive
18,C=C(C)C(=O)OCC(CC)CCCC (stereo not given),inactive
19,CC(C)(C1CCC(O)CC1)C1CCC(O)CC1 (stereo not given),inactive
20,CCOP(=O)(OCC)SCCSCC,inactive

row,SMILES,outcome
1,O=[N+]([O-])c1c2ccccc2cc2ccccc12,inactive
2,Cc1cc(Cl)ccc1N,inactive
3,O=C(CBr)c1ccc(O)cc1,inactive
4,C#CCO,inactive
5,OCCN(CCO)CCO,inactive
6,O=C(O)COc1ccc(Cl)cc1,inactive
7,O=C(NC(=O)c1c(F)cccc1F)Nc1cc(Cl)c(Oc2ncc(C(F)(F)F)cc2Cl)c(Cl)c1,inactive
8,O=C(N[C@H]1CN2CCC1CC2)c1ccc2c(c1)OCCO2,inactive
9,CCCSP(=S)(OCC)Oc1ccc(SC)cc1 (stereo not given),inactive
10,ClCc1ccccc1Cl,inactive
11,CC1CC(=O)O1 (stereo not given),inactive
12,CS(=O)(=O)c1ccc(C(=O)C2C(=O)CCCC2=O)c(Cl)c1COCC(F)(F)F,inactive
13,Cc1cc(C)cc(C)c1,inactive
14,COC(F)(C(F)(F)C(F)(F)F)C(F)(C(F)(F)F)C(F)(F)F (stereo not given),inactive
15,FC(F)OCC(F)(F)C(F)(F)F,inactive
16,CCOP(=O)(OCC)OC(=CCl)c1ccc(Cl)cc1Cl,inactive
17,CCOc1ccc(N)cc1,inactive
18,O=C(O)CC(O)(CC(=O)O)C(=O)O,inactive
19,Cc1cccc(N=Nc2ccc(N(C)C)cc2)c1,inactive
20,C[N+](C)(C)Cc1ccccc1,inactive
